In PubChem BioAssay (NCATS):
“And” between values parts separate entries of the source, which are not always exact repeats. Identical values can stand only once. Results filed as inconclusive are left out. The source holds several records for some structures; these can differ, active in one and inactive in another. The source made the active and inactive calls. Unless noted, the call rests on the fitted dose curve; in most records, active means well fitted curve in the direction sought with a large enough effect; inconclusive means small, poorly fitted or top-dose-only effect, or another doubt; inactive means no such curve, though single readings can be large; an effect the other way counts as inactive or inconclusive.

What was measured:
[1] = target: Cytochrome P450 1A2 (Homo sapiens) (UniProt P05177); assay: p450-cyp1a2 (AID 410; calls by dose curve; further: potency means the concentration at half of the fitted maximal effect)
Summary of the method: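 Luminescent readout of luciferin formed from Luciferin-ME by human CYP1A2; data normalized against complete inhibition by 57 uM furafylline. Enzyme 20nM, substrate 100uM at Km, 100mM KPO4 buffer, 60 min reaction at room temperature.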

[2] = target: 3',5'-cyclic-AMP phosphodiesterase 4B (Homo sapiens) (UniProt Q07343); assay: qHTS Assay for Inhibitors of PDE-IV (AID 607; active means well fitted activation curve with a large enough effect in the main read-out, with a control signal flat, not every such curve was filed as active; further: % of control where 0% means no effect)
Summary of the method: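 ACTOne HEK293 cells carry a modified cAMP-gated CNG channel and express endogenous PDE4; plated 1000 cells/well, compounds up to 22.9 uM final. Membrane-potential dye fluorescence (ex 535/em 590) was read; parental cells received 10 uM forskolin + 100 uM RO 20-1724.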

[3] = target: Cytochrome P450 3A4 (Homo sapiens) (UniProt P08684); assay: qHTS Assay for Activators of Cytochrome P450 3A4 (AID 885); further: nearly all actives have a fitted effect of over 65% in size
Summary of the method: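 20nM CYP3A4 + 25uM Luciferin-PPXE (=KM), 200mM KPO4; cpd 10 min RT; NADPH regen, 60 min RT; stop w/ detection buffer, 20 min; luminescence. Normalized to 57 uM ketoconazole.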

[4] = Cell Viability - BJ (AID 421; calls by dose curve;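 further: potency means the concentration at half of the fitted maximal effect; cells exposed to compound for 40 hours at 37 °C before readout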); conditions: BJ fibroblast viability, qHTS
Summary of the method: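 Luminescent ATP signal (CellTiter-Glo, 20 min at room temperature) served as the read-out of viable BJ cells after 40 hours of compound treatment. Responses were scaled between DMSO and 100 uM tamoxifen, and AC50 values were obtained by Hill modeling.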

[5] = Cell Viability - MRC5 (AID 434; calls by dose curve;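 further: potency means the concentration at half of the fitted maximal effect; potency reflects cytotoxicity seen as loss of intracellular ATP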); conditions: MRC5 lung fibroblast viability, qHTS
Summary of the method: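 qHTS cytotoxicity in human lung fibroblast MRC5 cells; 40 hr treatment, 37 °C; cellular ATP by luciferase luminescence; DMSO = 0%, 100 uM tamoxifen = 100% inhibition; Hill-fit AC50.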

[6] = Cell Viability - SK-N-SH (AID 435; calls by dose curve;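 further: potency means the concentration at half of the fitted maximal effect; compound exposure lasted 40 h at 37 °C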); conditions: SK-N-SH neuroblastoma cell viability qHTS
Summary of the method: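 Luminescent ATP signal served as the viability read-out after 40 hours of compound treatment of human neuroblastoma SK-N-SH cells. Concentration-response data, scaled between DMSO and 100 uM tamoxifen, gave AC50 values by standard Hill modeling.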

[7] = target: Mitogen-activated protein kinase 10 (Mus musculus) (UniProt Q61831); assay: JNK3 AlphaScreen Assay (AID 530; active means well fitted curve in either direction with a large enough effect, not every such curve was filed as active;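 further: kinase came from lysate of stimulated human HepG2 cells; signal reports phosphorylation of biotinylated GST-cJun 1-79 at Ser73 with 10 µM ATP; on the % scale 0 is the no-effect control and ±100 the full control effect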)
Summary of the method: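 Compound titrations were preincubated 15 minutes at room temperature with substrate, antibody and pre-activated JNK3-containing HepG2 lysate. Reactions were started with 10 uM ATP and stopped with EDTA-containing bead buffer for AlphaScreen detection.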

[8] = Cell Viability - N2a (AID 540); conditions: N2a mouse neuroblastoma cell viability; activity change, negative = cytotoxicity: at 92.2 µM (top of the series);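 further: cells exposed to compound for 40 h at 37 °C; nearly all actives have a fitted effect of over 45% in size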; further: potency means the concentration at half of the fitted maximal effect;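 on activity change, negative = cytotoxicity: plate controls were DMSO alone for no effect and tamoxifen control for full effect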
Summary of the method: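 Luminescent ATP signal (CellTiter-Glo, 20 min at room temperature) served as the viability read-out after N2a cells were treated with compounds for 40 hours at 37 °C. Concentration-response data were fitted to the Hill equation for AC50.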

[9] = Cell Viability - H-4-II-E (AID 543); further: nearly all actives have a fitted effect of over 35% in size; further: potency means the concentration at half of the fitted maximal effect
Summary of the method: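 Luminescent ATP signal (CellTiter-Glo) served as the viability read-out, with cytotoxicity seen as a concentration-dependent ATP drop. Cells were treated for 40 hours in complete medium. AC50 values derive from Hill-equation modelling.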

[10] = Cell Viability - SH-SY5Y (AID 544); conditions: SH-SY5Y neuroblastoma cell viability; viability change, negative = cytotoxic: at 92.2 µM (top of the series); further: nearly all actives have a fitted effect of over 55% in size; further: potency means the concentration at half of the fitted maximal effect;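 on viability change, negative = cytotoxic: 0% = DMSO alone and -100% = 100 µM tamoxifen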
Summary of the method: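 Luminescent ATP read-out (CellTiter-Glo) measures loss of viable SH-SY5Y neuroblastoma cells after 40 hr compound exposure at 37 °C. AC50 values derive from standard Hill modelling of qHTS concentration-response data.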

[11] = Cell Viability - Renal Proximal Tubule (AID 545); conditions: renal proximal tubule cells viability, primary cells of rat origin; activity change, negative = cytotoxicity: at 91.7 µM (top of the series); further: nearly all actives have a fitted effect of over 40% in size; further: potency means the concentration at half of the fitted maximal effect;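 on activity change, negative = cytotoxicity: 0% = DMSO only and -100% = 100 µM tamoxifen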
Summary of the method: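 Luminescent ATP signal (CellTiter-Glo) served as the viability read-out after 40 hr compound exposure of freshly isolated rat proximal tubule cells at 37 °C. Concentration-dependent ATP loss was fitted with the Hill equation to give AC50.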

[12] = Cellular Toxicity (caspase-3) HepG2 (AID 654); further: potency means the concentration at half of the fitted maximal effect;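 on caspase-3 activation: cells exposed to compound for 16 hours before reading; 0% = DMSO alone and 100% = caspase signal from 100 µM tamoxifen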
Summary of the method: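 Cells plated 5 hr at 37 °C, compound added, incubated 16 hr at 37 °C. Caspase-Glo 3/7 reagent followed, 20 min at room temperature, then luminescence read. Activation scored as signal increase; AC50 from Hill fit.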

[13] = Cellular Toxicity (caspase-3) N2a (AID 665); conditions: Potency: caspase-3 activation;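 further: compound exposure lasted 16 h at 37 °C before readout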; further: potency means the concentration at half of the fitted maximal effect
Summary of the method: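 N2a cells, 1500/well, 5 h settle at 37 °C; cpd 16 h, 37 °C; Caspase-Glo 3/7, 1 h RT; luminescence. Norm: DMSO = 0, 10 uM staurosporine = 100%. AC50, Hill fit.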

[14] = Cellular Toxicity (caspase-3) Renal Proximal Tubule (AID 667);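 further: cells exposed to compound for 16 hours at 37 °C before detection; 0% = DMSO basal and 100% = 10 µM staurosporine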
Summary of the method: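 AC50 derived by standard Hill fit of concentration-response data, normalized between DMSO basal and 10 uM staurosporine as 100% stimulation. Cells: primary rat kidney proximal tubule, 16 h treatment at 37 °C.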

[15] = target: Cytochrome P450 3A4 (Homo sapiens) (UniProt P08684); assay: qHTS Assay for Inhibitors and Substrates of Cytochrome P450 3A4 (AID 884); further: nearly all actives have a fitted effect of over 50% in size; further: potency means the concentration at half of the fitted maximal effect
Summary of the method: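 20 nM human CYP3A4 with 25 uM Luciferin-PPXE (at KM) in 200 mM KPO4, preincubated 10 min with compound; NADPH regeneration started a 60 min RT reaction. Luciferin detected by luminescence, normalized to 57 uM ketoconazole as full inhibition.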

[16] = target: Peroxisome proliferator-activated receptor alpha (Homo sapiens) (UniProt Q07869); assay: qHTS assay for small molecule agonists of the peroxisome proliferator-activated receptor alpha (PPARalpha) signaling pathway (AID 651778); conditions: PathHunter PPARalpha complementation, chemiluminescence, 6 h; max response: hits give high values; further: % of control where 0% means no effect
Summary of the method: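 Chemiluminescence from complemented enzyme reported PPARalpha activation in cells after 6 hr of compound treatment at 37 C. The detection reagent was incubated for 60 min at room temperature, and compounds were scored as agonists.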

[17] = qHTS assay for cell viability of HEK293 cells (AID 743288); conditions: ATP luminescence (CellTiter-Glo), 18 h; max response: hits give low values; further: nearly all actives have a fitted effect of over 50% in size; further: potency means the concentration at half of the fitted maximal effect; on max response: on the % scale 0 is the no-effect control and ±100 the full control effect
Summary of the method: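 HEK293 parental, 2,000 cells/well; ≥5 h pre-incubation 37 C; pintool compound addition; 18 h, 37 C; CellTiter-Glo 30 min RT; luminescence read.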

[18] = Cell Viability - Jurkat (AID 426;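 active means dose-dependent loss of cell ATP signal giving a full or clear fitted curve, ranked by lower potency value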; further: potency means the concentration at half of the fitted maximal effect); conditions: qHTS
Summary of the method: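 qHTS, 1536-well; Jurkat E6-1, 5000 cells/well, complete medium; cpd 40 hr, 37 °C; CellTiter-Glo 20 min RT; luminescence. AC50 by Hill fit.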

Sequence of Peroxisome proliferator-activated receptor alpha (Homo sapiens) (Q07869 whole entry, looked up): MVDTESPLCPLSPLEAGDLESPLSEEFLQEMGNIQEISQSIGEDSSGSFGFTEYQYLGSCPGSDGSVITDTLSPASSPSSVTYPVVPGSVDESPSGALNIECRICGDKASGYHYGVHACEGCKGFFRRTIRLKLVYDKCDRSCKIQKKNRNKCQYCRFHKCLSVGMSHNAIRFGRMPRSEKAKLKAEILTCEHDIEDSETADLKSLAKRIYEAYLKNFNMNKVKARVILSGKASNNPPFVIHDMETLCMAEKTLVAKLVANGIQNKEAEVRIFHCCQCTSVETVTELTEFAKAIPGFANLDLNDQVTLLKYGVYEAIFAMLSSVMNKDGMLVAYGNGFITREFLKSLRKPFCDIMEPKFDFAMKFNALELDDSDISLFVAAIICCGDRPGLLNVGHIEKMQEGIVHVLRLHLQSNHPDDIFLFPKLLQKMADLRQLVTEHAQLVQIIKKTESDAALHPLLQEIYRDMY
Sequence of Cytochrome P450 3A4 (Homo sapiens) (P08684 whole entry, looked up): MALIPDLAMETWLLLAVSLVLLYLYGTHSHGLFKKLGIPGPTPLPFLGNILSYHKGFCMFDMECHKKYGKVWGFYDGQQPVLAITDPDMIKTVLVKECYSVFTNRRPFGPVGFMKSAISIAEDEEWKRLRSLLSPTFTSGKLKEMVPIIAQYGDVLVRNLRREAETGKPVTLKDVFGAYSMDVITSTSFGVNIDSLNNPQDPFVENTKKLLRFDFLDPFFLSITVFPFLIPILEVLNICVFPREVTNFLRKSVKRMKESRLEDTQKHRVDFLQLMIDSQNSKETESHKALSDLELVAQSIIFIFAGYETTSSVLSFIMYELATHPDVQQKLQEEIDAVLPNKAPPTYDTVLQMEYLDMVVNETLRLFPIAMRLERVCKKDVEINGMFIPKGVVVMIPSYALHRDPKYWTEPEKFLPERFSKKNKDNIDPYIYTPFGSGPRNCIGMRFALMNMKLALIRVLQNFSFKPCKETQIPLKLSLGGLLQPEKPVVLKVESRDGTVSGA
Sequence of Cytochrome P450 1A2 (Homo sapiens) (P05177 whole entry, looked up): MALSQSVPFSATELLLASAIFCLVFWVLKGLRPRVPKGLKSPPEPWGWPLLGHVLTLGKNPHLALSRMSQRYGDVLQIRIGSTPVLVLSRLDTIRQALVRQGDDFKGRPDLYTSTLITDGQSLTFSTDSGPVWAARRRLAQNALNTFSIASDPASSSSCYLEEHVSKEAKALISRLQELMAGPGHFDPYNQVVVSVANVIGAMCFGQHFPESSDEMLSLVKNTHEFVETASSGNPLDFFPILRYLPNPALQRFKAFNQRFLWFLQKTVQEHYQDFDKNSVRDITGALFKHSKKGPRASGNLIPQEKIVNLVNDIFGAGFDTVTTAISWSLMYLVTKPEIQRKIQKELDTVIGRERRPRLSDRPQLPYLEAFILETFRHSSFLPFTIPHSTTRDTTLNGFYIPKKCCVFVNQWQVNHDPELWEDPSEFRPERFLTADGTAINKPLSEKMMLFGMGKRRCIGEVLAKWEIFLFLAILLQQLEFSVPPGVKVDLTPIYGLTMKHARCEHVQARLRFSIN
Sequence of 3',5'-cyclic-AMP phosphodiesterase 4B (Homo sapiens) (Q07343 whole entry, looked up): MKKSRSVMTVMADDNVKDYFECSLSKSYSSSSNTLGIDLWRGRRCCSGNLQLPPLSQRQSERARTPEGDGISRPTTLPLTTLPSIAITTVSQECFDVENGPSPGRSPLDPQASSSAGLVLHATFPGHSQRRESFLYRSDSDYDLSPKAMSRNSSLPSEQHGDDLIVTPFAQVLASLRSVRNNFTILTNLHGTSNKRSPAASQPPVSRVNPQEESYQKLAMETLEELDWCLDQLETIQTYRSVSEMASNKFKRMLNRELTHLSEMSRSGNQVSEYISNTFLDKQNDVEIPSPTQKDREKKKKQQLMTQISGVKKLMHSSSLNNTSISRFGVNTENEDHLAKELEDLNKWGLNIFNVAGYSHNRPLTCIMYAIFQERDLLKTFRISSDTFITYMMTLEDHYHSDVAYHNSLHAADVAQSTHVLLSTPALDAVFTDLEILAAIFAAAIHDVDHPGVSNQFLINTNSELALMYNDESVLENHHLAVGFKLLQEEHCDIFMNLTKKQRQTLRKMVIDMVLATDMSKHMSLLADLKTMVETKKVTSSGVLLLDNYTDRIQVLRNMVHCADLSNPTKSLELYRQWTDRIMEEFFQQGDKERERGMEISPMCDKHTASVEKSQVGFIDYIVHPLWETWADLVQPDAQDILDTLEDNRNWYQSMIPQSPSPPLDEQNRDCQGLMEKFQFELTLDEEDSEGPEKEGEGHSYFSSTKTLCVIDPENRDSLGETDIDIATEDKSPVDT

O=C(NCc1nc2ccccc2[nH]1)[C@H]1C[C@@H]1[C@H](NP(=O)(c1ccccc1)c1ccccc1)c1ccccc1
active: Potency [1] 15.8 µM
inactive: Potency [2] | Potency [3]

O=Cc1ccc(Cl)c(Cl)c1
inactive: Potency [4] > 92 µM | Potency [5] > 92 µM | Potency [6] > 92 µM | Potency [7] | Potency [8] | Potency [9] | Potency [10] | Potency [11] | Potency [12] | Potency [13] | outcome [14] | Potency [15] | max response [16] 1.8% | max response [17] -7.75%

Nc1ccc2cc3ccccc3cc2c1
inactive: Potency [4] > 92 µM | Potency [18] > 92 µM | Potency [5] > 92 µM | Potency [6] > 92 µM | Potency [8] | Potency [9] | Potency [10] | Potency [11] | Potency [12] | Potency [13] | outcome [14] | Potency [3] | max response [16] -3.75% | max response [17] -16.2%

c1cc(OCC2CO2)cc(OCC2CO2)c1 (stereo not drawn)
inactive: Potency [12] | Potency [13] | outcome [14] | max response [16] -3.13% and -3.49% | max response [17] -14.2%
active: Potency [4] 27.4 µM | Potency [18] 41.9 µM | Potency [5] 34.7 µM | Potency [6] 9.23 µM | Potency [8] 31.6 µM | Potency [9] 39.8 µM | Potency [10] 0.251 µM | Potency [11] 31.6 µM

ClC1=C(Cl)C(Cl)(Cl)C(Cl)=C1Cl
inactive: Potency [4] > 92 µM | Potency [5] > 92 µM | Potency [6] > 92 µM | Potency [7] | Potency [9] | Potency [10] | Potency [11] | Potency [13] | outcome [14] | Potency [15] | max response [16] -0.568% and 0.283% | max response [17] -13.8%
active: Potency [18] 1.88 µM | Potency [12] 10 µM | Potency [17] 11.2 µM

Oc1ccc2cc(SSc3ccc4cc(O)ccc4c3)ccc2c1
inactive: Potency [12] | Potency [13] | outcome [14] | Potency [3] | max response [16] -7.41% | max response [17] -14.6%
active: Potency [4] 49.1 µM | Potency [18] 36.7 µM | Potency [5] 38.3 µM | Potency [6] 42.5 µM | activity change, negative = cytotoxicity [8] -111% | Potency [9] 50.1 µM | viability change, negative = cytotoxic [10] -101% | activity change, negative = cytotoxicity [11] -82.8% | Potency [15] 15.8 µM

CCC(C)Nc1ccc(NC(C)CC)cc1 (stereo not drawn)
inactive: Potency [12] | Potency [13] | outcome [14] | Potency [3] | max response [16] -4.78% and -5%
active: Potency [4] 14 µM | Potency [18] 3.09 µM | Potency [5] 20.7 µM | Potency [6] 8.73 µM | Potency [8] 15.8 µM | Potency [9] 6.31 µM | Potency [10] 5.01 µM | activity change, negative = cytotoxicity [11] -100% | Potency [15] 15.8 µM | Potency [17] 28.2 µM

Cc1cc(Nc2ccc(O)cc2)ccc1N
active: Potency [18] 7.82 µM | Potency [6] 87 µM | activity change, negative = cytotoxicity [8] -119% | Potency [9] 39.8 µM | Potency [10] 6.31 µM | Potency [15] 15.8 µM
inactive: Potency [5] > 92 µM | Potency [11] | Potency [12] | Potency [13] | outcome [14] | Potency [3] | max response [16] -7.64% | max response [17] -27%

O=C1OC(O)C(C(Cl)Cl)=C1Cl (stereo not drawn)
active: Potency [4] 41.2 µM | Potency [18] 21.3 µM | Potency [6] 30.2 µM | activity change, negative = cytotoxicity [8] -101% | Potency [10] 15.8 µM | Potency [11] 31.6 µM
inactive: Potency [7] | Potency [12] | outcome [14] | Potency [15] | max response [16] -7.18% | max response [17] -27.5%

CC/C(=C(\c1ccccc1)c1ccc(OCCN(C)C)cc1)c1ccc(O)cc1
inactive: Potency [7] | Potency [13] | outcome [14] | max response [16] -3.76%
active: Potency [4] 45.1 µM | Potency [18] 40.8 µM | Potency [5] 43.3 µM | Potency [6] 34.3 µM | Potency [8] 31.6 µM | Potency [9] 39.8 µM | Potency [10] 31.6 µM | activity change, negative = cytotoxicity [11] -109% | Potency [12] 50.1 µM

C/C=C1\C(=O)C[C@H]2[C@@H]3CCC4=CC(=O)CC[C@]4(C)[C@H]3CC[C@]12C
active: activity change, negative = cytotoxicity [8] -114% | Potency [9] 39.8 µM | viability change, negative = cytotoxic [10] -80.2%
inactive: Potency [4] > 92 µM | Potency [5] > 92 µM | Potency [7] | Potency [12] | Potency [13] | outcome [14] | Potency [15] | max response [16] -3.35%

C=CC(=O)OCC(CO)(COC(=O)C=C)COC(=O)C=C
active: Potency [18] 1.6 µM | Potency [5] 17.8 µM | Potency [6] 2.02 µM | Potency [8] 15.8 µM | Potency [9] 2.51 µM | Potency [10] 1.58 µM | Potency [11] 3.16 µM | Potency [13] 6.31 µM | Potency [17] 5.01 µM and 22.4 µM
inactive: Potency [4] > 92 µM | Potency [12] | outcome [14] | max response [16] 1.55% and 0.0188%

C=C(C)c1ccccc1
inactive: Potency [4] > 92 µM | Potency [18] > 92 µM | Potency [5] > 92 µM | Potency [6] > 92 µM | Potency [8] | Potency [9] | Potency [10] | Potency [11] | Potency [12] | Potency [13] | outcome [14] | max response [16] -0.0788% | max response [17] 1.22%

C=CC(=O)OCCOCCOC(=O)C=C
inactive: Potency [7] | Potency [12] | Potency [13] | outcome [14] | Potency [15] | max response [16] -4.05%
active: Potency [4] 35.8 µM | Potency [18] 7.5 µM | Potency [6] 22.7 µM | activity change, negative = cytotoxicity [8] -114% | Potency [9] 20 µM | Potency [10] 6.31 µM | Potency [11] 20 µM
